# Compounds with a hit are over-represented: about 12% of the library has one in this group of screens.
# Sfp PPTase inh: Sfp phosphopantetheinyl transferase inhibition; Biochemical Sfp PPTase activity, qHTS; Q9F4F7; actives 3.5% (n = 310,000); Potency, µM, for the others: largest response in the series, negative = inhibition, usual class: inhibitors;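 note: the enzyme is Sfp with the accession as filed and its product quenches rhodamine fluorescence; 0% = enzyme reaction without inhibitor and -100% = no enzyme wells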
#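 Reaction rates are the 30-min fluorescence difference (ex 525, em 598 nm) in wells containing 15 nM Sfp, 5 uM rhodamine-CoA and 12.5 uM BHQ-2-YbbR at pH 7.6 with 10 mM MgCl2.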
# JMJD2A Tudor inh: blocks the human JMJD2A Tudor domain | O75164 | AlphaScreen JMJD2A-Tudor / H3K4me3 peptide binding | Potency, µM (series often up to 114 µM), for inactives: at the highest dose activity change, negative = inhibition, most hits filed as inhibitors | actives 4.4% (n = 390,000) | AID 504339; note: % is set by controls: 0 for no effect and ±100 for the full control effect; nearly all actives have a fitted effect of over 50% in size
# Target sequence (O75164 whole entry, looked up, the tested form may be a part): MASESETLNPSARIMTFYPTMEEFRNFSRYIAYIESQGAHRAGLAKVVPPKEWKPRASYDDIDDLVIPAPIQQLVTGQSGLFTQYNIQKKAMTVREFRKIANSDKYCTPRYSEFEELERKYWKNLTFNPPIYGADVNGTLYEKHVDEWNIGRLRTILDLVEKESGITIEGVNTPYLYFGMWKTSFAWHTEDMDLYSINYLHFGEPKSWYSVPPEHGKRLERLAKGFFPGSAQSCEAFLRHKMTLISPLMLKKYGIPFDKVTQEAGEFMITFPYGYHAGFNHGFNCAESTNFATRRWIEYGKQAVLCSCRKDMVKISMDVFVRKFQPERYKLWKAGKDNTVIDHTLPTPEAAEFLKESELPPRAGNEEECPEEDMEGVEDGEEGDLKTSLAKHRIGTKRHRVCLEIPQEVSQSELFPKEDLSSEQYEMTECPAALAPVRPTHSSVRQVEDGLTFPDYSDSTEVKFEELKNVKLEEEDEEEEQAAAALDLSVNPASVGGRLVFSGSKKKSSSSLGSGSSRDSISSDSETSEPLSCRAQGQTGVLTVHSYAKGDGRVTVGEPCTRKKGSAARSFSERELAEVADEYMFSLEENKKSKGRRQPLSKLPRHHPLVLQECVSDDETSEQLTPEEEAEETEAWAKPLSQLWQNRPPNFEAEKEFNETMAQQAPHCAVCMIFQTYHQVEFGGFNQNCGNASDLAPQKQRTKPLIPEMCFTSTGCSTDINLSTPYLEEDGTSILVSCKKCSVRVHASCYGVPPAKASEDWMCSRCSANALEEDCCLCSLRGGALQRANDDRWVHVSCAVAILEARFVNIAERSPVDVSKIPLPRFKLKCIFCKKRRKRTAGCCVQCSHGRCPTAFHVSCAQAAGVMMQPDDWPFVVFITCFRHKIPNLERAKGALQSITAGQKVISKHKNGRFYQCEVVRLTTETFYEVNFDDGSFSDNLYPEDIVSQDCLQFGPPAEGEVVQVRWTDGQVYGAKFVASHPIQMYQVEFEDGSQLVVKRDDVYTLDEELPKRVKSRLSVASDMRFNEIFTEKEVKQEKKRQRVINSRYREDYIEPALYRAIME
# PLK1 PBD block: PLK1 (human) polo-box domain binding inhibition; P53350; Plk1 PBD binding of FITC phosphopeptide, fluorescence polarization; Potency, µM, for inactives: max response, negative = inhibition, hits mostly inhibitors; actives 2.8% (n = 360,000); AID 720504; note: series mostly up to about 57 µM; % is set by controls: 0 for no effect and ±100 for the full control effect; nearly all actives have a fitted effect of over 65% in size
# HP1b binding inh: HP1-beta chromodomain-methylated histone interaction inhibition; P83916; AlphaScreen HP1-beta / biotin-H3K9me3 peptide binding; Potency, µM (top dose mostly 114 µM), inactives show at the highest dose activity change, negative = inhibition, most hits filed as inhibitors; actives 0.56% (n = 390,000); note: nearly all actives have a fitted effect of over 70% in size
#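 HP1-beta protein (50 nM final) preincubated 30 min at room temperature with biotinylated H3(1-18)K9me3 peptide (50 nM) in PBS pH 7.4, 0.01% Tween-20, then compound added for 30 min. AlphaScreen streptavidin donor/nickel chelate acceptor beads (10 ug/mL final), 30 min dark, luminescence read.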
# G9a block: inhibitors of human histone lysine methyltransferase G9a; G9a H3K9 monomethylation, AlphaScreen, 2 h; Potency, µM (doses to about 102 µM), for the others: top-dose activity, negative = inhibition, usual class: inhibitors; Q96KQ7; actives 8.8% (n = 350,000); AID 504332; note: % is set by controls: 0 for no effect and ±100 for the full control effect; nearly all actives have a fitted effect of over 75% in size
#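 Methyltransferase reactions run at room temperature for 2 h (20 nM enzyme, 500 nM biotin-H3K9 peptide, 20 uM SAM) after a 15 min compound preincubation; product detected by AlphaScreen beads and anti-H3K9me1 antibody.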
# BAZ2B inh: inhibitors of human BAZ2B bromodomain. actives 4.4% (n = 360,000). AlphaScreen BAZ2B-H3K14Ac peptide displacement. Potency, µM (series often up to 114 µM), without a hit: at the top dose activity change, negative = inhibition, usual class: inhibitors; note: % is set by controls: 0 for no effect and ±100 for the full control effect; nearly all actives have a fitted effect of over 60% in size
#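 Complex of BAZ2B and biotin-H3K14Ac (50 nM apiece) forms over 30 min at RT, then faces library compounds up to 110 uM for another 30 min; AlphaScreen beads added, 20 min dark incubation, luminescence read.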
# * = called active by the depositor; ? = inconclusive; · = not tested or not shown; [ ] = remark or other dose. Calls come from the whole dose curve; as a rule, active = well fitted curve in the direction sought with a large enough effect; inconclusive = small, poorly fitted or top-dose-only effect, or another doubt; inactive = no such curve, though single readings can be large; an effect the other way counts as inactive or inconclusive. Potency is the fitted concentration of half-maximal effect.
SMILES,Sfp PPTase inh,JMJD2A Tudor inh,PLK1 PBD block,HP1b binding inh,G9a block,BAZ2B inh
CCN(CC)S(=O)(=O)c1cccc(C(=O)N/N=C/c2ccc(O)c(O)c2O)c1,-106%,?,8.4µM*,?,1.8µM*,40µM*
COc1ccccc1-c1noc(-c2ccc(N3CCC(C)CC3)c([N+](=O)[O-])c2)n1,·,-18%,·,26%,5%[59 µM],1%
Cc1ccc(C(=O)NCC(=O)OCC(=O)Nc2cc(S(=O)(=O)N3CCOCC3)ccc2Cl)s1,·,-29%,-18%,20%,·,·
CS(=O)(=O)N(Cc1ccc(Cl)cc1)c1ccc(C(=O)N2CCN(c3ccccc3)CC2)cc1,-15%,89µM*,-1%,-5%,7.9µM*,?
COCCNC(=O)C1CC(c2ccccc2C(F)(F)F)=NO1 (stereo not given),·,-15%,-2%,26%,-2%[2.33 µM],-6%
Cc1ccc2nsnc2c1NC(=O)COc1ccccc1F,12%,-3%,-3%,30%,56µM*,-19%
CN(Cc1cc2ccccc2[nH]c1=O)C(=O)c1cccs1,13%,-15%,-14%,28%,-1%,10%
CCN(C(=O)CSc1nnnn1-c1ccccc1)c1c(N)n(Cc2ccccc2)c(=O)[nH]c1=O,-19%,-13%,-8%,36%,13µM*,-6%
CN(C)CCCNC(=S)NCC(c1ccc(Cl)cc1Cl)c1c[nH]c2ccccc12 (stereo not given),50µM*,?,-9%,-17%[57 µM],?,?
Cc1ccccc1NC(=O)Cc1nnc(SCC(=O)Nc2ccccc2)n1C,11%,-9%,-2%,53%,-1%[59 µM],-20%
Cc1ccc(N(CCC(=O)N2CCOCC2)S(=O)(=O)c2ccccc2)cc1,·,-1%,3%,31%,0.71µM*,-2%
COC(=O)C1=C(C(=O)OC)[C@@H]2N(C)c3ccc(OC)cc3[C@@]23C[C@@H](C(=O)OC)N(C(=O)c2cc(C)oc2C)C3=N1,3%,45µM*,0%,?,·,·
Cc1csc(NC(=O)COc2ccc3c(C)cc(=O)oc3c2)n1,9%,-3%,-4%,23%,-4%[59 µM],7%
CN(C)c1nc(NCc2ccccc2)nc(N/N=C/c2ccc(Br)cc2)n1,28%,-14%,-5%,26%,2%,-22%
COC(=O)c1nn(-c2nc(-c3cccc(OC)c3)cc(C(F)(F)F)n2)cc1[N+](=O)[O-],-16%,-6%,-14%,38%,-6%[59 µM],-6%
CCOCCCNC(=O)c1cc2c(=O)[nH]c3ccccc3c2n1C,·,?,·,67%,32%[59 µM],·
S=C(NNC(=S)Nc1ccc(Cl)cc1)NNc1ccccc1,·,·,7.5µM*,·,·,·
O=C(C[C@H]1C[C@H](C(=O)N2CCOCC2)[C@@]2(CCC3CCCC3)c3[nH]c4ccc(Cl)cc4c3CCN2C1=O)NCC12CC3CC(CC(C3)C1)C2,·,-31%,-6%,0%,·,·
O=C(Cc1ccccc1)Nc1nc(-c2cccc([N+](=O)[O-])c2)cs1,20%,0%,30%,43%,12%[59 µM],10%
COc1cc(C(c2c(O)nc(SC)[nH]c2=O)c2c(O)nc(SC)[nH]c2=O)cc(OC)c1OC,?,8%,-29%,31%,-1%[0.501 µM],9%
CCN(Cc1ccccc1)C(c1cc2cc(C)cc(C)c2[nH]c1=O)c1nnnn1CCOC (stereo not given),-17%,-10%,-2%,14%,-8%[59 µM],·
COc1ccc2c(c1O)C(=O)c1ccccc1C2=O,0%,·,·,·,9%[12.7 µM],-24%
Cc1sc(N)nc1C12CC3CC(CC(C3)C1)C2,-12%,-26%,1%,?,45µM*,?
COc1ccc(N2CCN(CC(O)COCc3ccccc3)CC2)cc1 (stereo not given),8%,?,-3%,1%,40µM*,56µM*
Oc1c(C(c2ccco2)N2CCN(C(c3ccccc3)c3ccccc3)CC2)sc2ncnn12 (stereo not given),50µM*,?,-15%,-4%,18µM*,?
N#CCC(=O)Nc1ccc(C(=O)OCC(=O)c2ccc3c(c2)OCO3)cc1,·,-14%,-4%,7%,-2%,12%
CCCSc1ncc(Cl)c(C(=O)Nc2scc(-c3ccc(C)cc3)c2C(=O)OCC)n1,·,3%,·,37%,-1%[59 µM],1%
O=C(CSc1n[nH]c(-c2ccccc2Cl)n1)N1CCN(c2ccccc2F)CC1,·,-17%,·,13%[57 µM],-48%[59 µM],-2%
Cc1ccnc(Nc2nc(-c3ccc(O)c(O)c3)cs2)c1,50µM*,56µM*,-10%,?,28µM*,40µM*

# Compound activity deposited in PubChem by National Center for Advancing Translational Sciences (NCATS).
